Experimental data reported in PubChem BioAssay (Tox21).
Records with an inconclusive call do not appear. Active and inactive are the calls of the source. Unless noted, calls come from the whole dose curve.

Assays:
[1] = qHTS assay to identify small molecule agonists of the sonic hedgehog signaling (Shh) pathway (AID 1259368);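 note: NIH/3T3-derived 3T3Gli1-Luc cells carrying a stable Gli1-driven firefly luciferase reporter; series mostly up to about 92 µM; nearly all actives have a fitted effect of over 15% in size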
Summary of the method: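 Quantitative high-throughput format using a Gli1-driven firefly luciferase reporter line derived from NIH/3T3 cells. After a 24 hr compound treatment at 37 C and 5% CO2, luminescence reported Gli1 response element activity.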

[2] = qHTS assay to identify small molecule antagonists of the sonic hedgehog signaling (Shh) pathway (AID 1259369); note: nearly all actives have a fitted effect of over 45% in size; note: potency is the fitted concentration of half-maximal effect
Summary of the method: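 Stable Gli1-Luc reporter NIH/3T3 clone; quantitative HTS in stimulated mode with conditioned medium. Luminescence measured after 24hr compound treatment at 37 C.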

[3] = molecular target: Estrogen receptor beta (Homo sapiens) (UniProt Q92731); assay: qHTS assay to identify small molecule agonists of the estrogen receptor beta (ER-beta) signaling pathway (AID 1259377; active = well fitted activation curve with a large enough effect in the signal ratio in the repeat runs, not every such curve was filed as active; the % refers to the signal ratio)
Estrogen receptor beta (Homo sapiens), sequence (Q92731 whole entry, looked up): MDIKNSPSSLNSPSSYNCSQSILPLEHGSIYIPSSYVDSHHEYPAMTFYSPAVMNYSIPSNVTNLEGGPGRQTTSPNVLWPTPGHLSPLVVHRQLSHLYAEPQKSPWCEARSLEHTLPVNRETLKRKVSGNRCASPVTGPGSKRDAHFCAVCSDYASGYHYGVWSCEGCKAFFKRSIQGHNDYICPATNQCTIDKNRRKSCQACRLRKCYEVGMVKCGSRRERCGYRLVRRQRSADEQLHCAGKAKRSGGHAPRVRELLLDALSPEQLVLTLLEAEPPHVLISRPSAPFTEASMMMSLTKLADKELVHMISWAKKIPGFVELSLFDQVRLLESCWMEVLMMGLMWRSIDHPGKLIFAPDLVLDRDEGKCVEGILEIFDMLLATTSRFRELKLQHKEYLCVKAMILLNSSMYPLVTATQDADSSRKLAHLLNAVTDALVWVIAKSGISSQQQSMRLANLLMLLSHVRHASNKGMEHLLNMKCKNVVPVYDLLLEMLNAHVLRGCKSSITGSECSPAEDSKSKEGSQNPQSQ
Summary of the method: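 qHTS in ER-beta-UAS-bla HEK293T cells: 6 hr settling, then 16 hr compound at 37C, then LiveBLAzer substrate 2 h at RT before fluorescence reading.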

[4] = molecular target: Estrogen receptor beta (Homo sapiens) (UniProt Q92731); assay: qHTS assay to identify small molecule antagonists of the estrogen receptor beta (ER-beta) signaling pathway (AID 1259378; active = well fitted inhibition curve with a large enough effect in the signal ratio in the repeat runs, not every such curve was filed as active; the % refers to the signal ratio; note: potency is the fitted concentration of half-maximal effect)
Summary of the method: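 Antagonist mode: compounds added to beta-lactamase reporter HEK293T ER-beta-UAS cells stimulated with E2 (1nM final), 16 hr at 37C. LiveBLAzer B/G FRET substrate, 2 hours room temperature, fluorescence read-out.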

[5] = qHTS assay to identify small molecule agonists of the androgen receptor (AR) signaling pathway in the presence of an antagonist - cell viability counter screen (AID 1259379; active = well fitted curve in the direction sought with a large enough effect in the repeat runs; an effect the other way counts as inactive or inconclusive; note: nearly all actives have a fitted effect of over 25% in size; note: potency is the fitted concentration of half-maximal effect;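 for activity change, negative = cytotoxicity: MDA-kb2 human breast cancer cells carrying an MMTV luciferase reporter; series mostly up to about 92 µM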)
Summary of the method: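 Nilutamide-containing (3.0uM final) MDA-kb2 cultures, 3,000 cells/well, were treated with compounds across 15 concentrations. After 16 hr at 37C with no CO2, cell viability was determined by CellTiter-Fluor fluorescence in the luciferase assay wells.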

[6] = qHTS assay to identify small molecule agonists of the estrogen receptor beta (ER-beta) signaling pathway - cell viability counter screen (AID 1259380; active = well fitted curve in the direction sought with a large enough effect in the repeat runs; an effect the other way counts as inactive or inconclusive; note: nearly all actives have a fitted effect of over 30% in size)
Summary of the method: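 Steps: plate ER-beta-UAS-bla HEK293T cells, rest 6 hr; add compounds in DMSO; incubate 16 hr at 37C, 5% CO2; add FRET substrate 2 hr; add CellTiter-Glo, wait 30 min at room temperature; read luminescence.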

[7] = molecular target: Androgen receptor (Homo sapiens) (UniProt P10275); assay: qHTS assay to identify small molecule agonists of the androgen receptor (AR) signaling pathway in the presence of an antagonist (AID 1259381); note: nearly all actives have a fitted effect of over 15% in size; note: potency is the fitted concentration of half-maximal effect
Androgen receptor (Homo sapiens), sequence (P10275 whole entry, looked up): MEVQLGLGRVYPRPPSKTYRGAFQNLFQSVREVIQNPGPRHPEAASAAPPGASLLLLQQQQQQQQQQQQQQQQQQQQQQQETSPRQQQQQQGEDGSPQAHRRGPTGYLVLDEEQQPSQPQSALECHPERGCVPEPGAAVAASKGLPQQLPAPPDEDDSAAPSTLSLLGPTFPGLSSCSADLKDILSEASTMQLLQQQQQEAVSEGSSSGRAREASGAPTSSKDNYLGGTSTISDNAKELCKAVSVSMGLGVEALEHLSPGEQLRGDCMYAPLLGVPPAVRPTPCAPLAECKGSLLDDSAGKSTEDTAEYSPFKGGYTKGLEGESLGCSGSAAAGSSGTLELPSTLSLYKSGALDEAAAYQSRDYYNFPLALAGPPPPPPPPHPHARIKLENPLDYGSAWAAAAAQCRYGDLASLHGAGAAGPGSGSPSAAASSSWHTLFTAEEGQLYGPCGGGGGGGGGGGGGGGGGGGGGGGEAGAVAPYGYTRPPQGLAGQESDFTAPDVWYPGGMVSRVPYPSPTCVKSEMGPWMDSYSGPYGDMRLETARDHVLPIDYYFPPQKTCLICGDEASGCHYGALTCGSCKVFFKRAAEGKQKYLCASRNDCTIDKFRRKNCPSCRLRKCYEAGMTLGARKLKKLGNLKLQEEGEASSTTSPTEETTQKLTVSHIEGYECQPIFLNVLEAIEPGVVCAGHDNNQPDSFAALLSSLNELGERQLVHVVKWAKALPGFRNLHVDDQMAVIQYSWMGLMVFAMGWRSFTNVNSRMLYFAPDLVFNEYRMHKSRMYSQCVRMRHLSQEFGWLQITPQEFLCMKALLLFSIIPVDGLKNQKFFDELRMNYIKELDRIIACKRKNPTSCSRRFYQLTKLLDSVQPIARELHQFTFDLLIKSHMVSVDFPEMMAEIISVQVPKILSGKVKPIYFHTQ
Summary of the method: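 Reporter-gene luminescence from MDA-kb2 cells exposed 16hr at 37C (0% CO2) to 15-point compound titrations with 3.0uM final nilutamide as AR antagonist.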

[8] = qHTS assay to identify small molecule antagonists of the estrogen receptor beta (ER-beta) signaling pathway - cell viability counter screen (AID 1259382; active = well fitted curve in the direction sought with a large enough effect in the repeat runs; an effect the other way counts as inactive or inconclusive;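 note: HEK293T cells carrying ER-beta-UAS-bla reporter stimulated with estradiol; series mostly up to about 92 µM; nearly all actives have a fitted effect of over 55% in size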)
Summary of the method: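 Viability is scored by CellTiter-Glo luminescence (30 min, room temperature) in ER-beta-UAS-bla HEK293T wells already read for reporter fluorescence. Compound exposure lasts 16 hr at 37C alongside 1nM 17-beta-estradiol in charcoal-stripped serum medium.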

[9] = molecular target: Estrogen receptor (Homo sapiens) (UniProt P03372); assay: qHTS assay to identify small molecule agonists of the estrogen receptor alpha (ER-alpha) signaling pathway in the presence of an antagonist (AID 1259383); note: top concentration of the series differs between compounds; nearly all actives have a fitted effect of over 15% in size
Estrogen receptor (Homo sapiens), sequence (P03372 whole entry, looked up): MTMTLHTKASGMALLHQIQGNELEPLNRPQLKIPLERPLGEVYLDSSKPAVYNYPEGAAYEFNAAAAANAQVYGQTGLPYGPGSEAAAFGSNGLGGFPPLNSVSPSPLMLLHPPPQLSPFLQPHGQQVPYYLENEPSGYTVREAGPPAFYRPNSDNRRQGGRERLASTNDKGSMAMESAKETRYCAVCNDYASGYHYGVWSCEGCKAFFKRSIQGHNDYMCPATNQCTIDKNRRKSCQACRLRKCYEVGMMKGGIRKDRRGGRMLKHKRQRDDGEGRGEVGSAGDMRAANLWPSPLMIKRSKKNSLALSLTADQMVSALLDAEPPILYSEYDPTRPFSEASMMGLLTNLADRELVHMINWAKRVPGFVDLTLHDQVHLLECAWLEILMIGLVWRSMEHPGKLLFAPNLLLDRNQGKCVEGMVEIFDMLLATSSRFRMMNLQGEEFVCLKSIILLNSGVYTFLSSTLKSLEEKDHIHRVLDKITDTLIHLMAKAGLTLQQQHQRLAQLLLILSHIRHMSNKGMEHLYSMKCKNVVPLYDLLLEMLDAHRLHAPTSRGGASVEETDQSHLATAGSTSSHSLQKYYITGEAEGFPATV
Summary of the method: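 Readout was ERE-driven luciferase luminescence in VM7Luc4E2 cells, which express full-length ER-alpha endogenously. Compounds were tested at 15 concentrations for 22hr alongside 10.0nM ICI-182,780 (final concentration).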

[10] = qHTS assay to identify small molecule agonists or antagonists of the thyroid stimulating hormone receptor (TSHR) signaling pathway - wild type cell line counter screen (AID 1259384)
Summary of the method: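 Counter screen in untransfected Hek293: compounds (15-point titration, triplicate) plus phosphodiesterase inhibitor Ro20-1724 added after 18 h plating; 30 min RT. Intracellular cAMP via competitive d2/cryptate immunoassay, 1 h incubation.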
% is set by controls: 0 for no effect and ±100 for the full control effect.

CCCC(=O)O[C@]1(C(=O)COC(=O)CC)CC[C@H]2[C@@H]3CCC4=CC(=O)CC[C@]4(C)[C@H]3[C@@H](O)C[C@@]21C
active: Potency [7] 184 nM
inactive: activity change [1] -1.53% [at 18.9 µM, hits give high values] | activity change, negative = inhibition [2] -24.8% [at 19 µM] | activation [3] 6.24% [at 19 µM] | activity, negative = inhibition [4] 1.87% [at 19 µM] | activity change, negative = cytotoxicity [5] 0.279% [at 19 µM] | activity change, negative = cytotoxicity [6] 1.26% [at 19 µM] | activity change, negative = cytotoxicity [8] 2.67% [at 19 µM] | activation [9] 0.91% [at 19 µM]

CCCCC(CC)COC(=O)COc1ccc(Cl)cc1C (centres undefined)
inactive: Potency [1] | Potency [2] | Potency [3] | Potency [4] | Potency [5] | Potency [6] | Potency [8] | Potency [9] | outcome [10]

c1cnc2c(n1)CCCC2
inactive: Potency [1] | Potency [2] | Potency [3] | Potency [4] | Potency [5] | Potency [6] | Potency [7] | Potency [8]

C/C=C(\C)C(=O)OCCC(C)CCC=C(C)C (centres undefined)
inactive: Potency [1] | Potency [2] | Potency [3] | Potency [4] | Potency [5] | Potency [6] | Potency [8]

CC(=O)OCC(=O)[C@@]12OC(C)(C)O[C@@H]1C[C@H]1[C@@H]3C[C@H](F)C4=CC(=O)C=C[C@]4(C)[C@@]3(F)[C@@H](O)C[C@@]12C
inactive: Potency [1] | Potency [2] | Potency [3] | Potency [4] | Potency [5] | Potency [6] | Potency [8] | Potency [9] | outcome [10]

CCC(C(=O)OCCN(CC)CC)c1ccccc1 (centres undefined)
inactive: Potency [1] | Potency [2] | Potency [3] | Potency [4] | Potency [5] | Potency [6] | Potency [7] | Potency [8] | Potency [9] | outcome [10]

O=C(O)C(Cc1cc(I)c(O)c(I)c1)c1ccccc1 (centres undefined)
inactive: Potency [1] | Potency [2] | Potency [3] | Potency [4] | Potency [5] | Potency [6] | Potency [8] | Potency [9]

CCC(=O)OC/C=C/c1ccccc1
inactive: Potency [1] | Potency [2] | Potency [3] | Potency [4] | Potency [5] | Potency [6] | Potency [8] | Potency [9]

O=C1NCCN1
inactive: Potency [1] | Potency [2] | Potency [3] | Potency [4] | Potency [5] | Potency [6] | Potency [8] | Potency [9] | outcome [10]

CC(=O)N(c1onc(C)c1C)S(=O)(=O)c1ccc(N)cc1
inactive: Potency [1] | Potency [2] | Potency [3] | Potency [4] | Potency [5] | Potency [6] | Potency [8] | Potency [9] | outcome [10]

O=C(CCCCCCCCC#CI)Oc1ccccc1
inactive: Potency [1] | Potency [2] | Potency [3] | Potency [4] | Potency [5] | Potency [6] | Potency [7] | Potency [8] | outcome [10]

CO[C@@]12[C@H](COC(N)=O)C3=C(C(=O)C(C)=C(N)C3=O)N1C[C@@H]1N[C@@H]12
inactive: Potency [1] | Potency [3] | Potency [5] | Potency [6] | Potency [8]
active: Potency [2] 0.298 µM | Potency [4] 18.8 µM

CCOCCn1c(C2CCN(CCc3ccc(C(C)(C)C(=O)O)cc3)CC2)nc2ccccc21
inactive: Potency [1] | Potency [2] | Potency [3] | Potency [4] | Potency [5] | Potency [6] | Potency [7] | Potency [8] | Potency [9] | outcome [10]

CCCOC(=O)c1ccc(C(=O)OCCC)nc1
inactive: Potency [1] | Potency [2] | Potency [3] | Potency [4] | Potency [5] | Potency [6] | Potency [7] | Potency [8] | Potency [9] | outcome [10]

C=CC(=C)CCCC(C)(C)OC(C)=O
inactive: Potency [1] | Potency [2] | Potency [3] | Potency [4] | Potency [5] | Potency [6] | Potency [7] | Potency [8] | outcome [10]

Cc1ccnc2ccccc12
active: Potency [2] 48.4 µM
inactive: Potency [1] | Potency [3] | Potency [4] | Potency [5] | Potency [6] | Potency [8] | Potency [9]

CC1(C)O[C@@H]2C[C@H]3[C@@H]4CCC5=CC(=O)C=C[C@]5(C)[C@H]4[C@@H](O)C[C@]3(C)[C@]2(C(=O)CO)O1
inactive: Potency [1] | Potency [2] | Potency [3] | Potency [4] | Potency [5] | Potency [6] | Potency [8] | Potency [9] | outcome [10]

CC#N
inactive: Potency [1] | Potency [2] | Potency [3] | Potency [4] | Potency [5] | Potency [6] | Potency [9] | outcome [10]

CN1CCN(c2c(F)cc3c(=O)c(C(=O)O)cn4c3c2OCN4C)CC1
inactive: activity change [1] -1.02% [at 18.9 µM, hits give high values] | activity change, negative = inhibition [2] 2.85% [at 19 µM] | activation [3] -0.625% [at 19 µM] | activity, negative = inhibition [4] 2.63% [at 19 µM] | activity change, negative = cytotoxicity [5] 0.471% [at 19 µM] | activity change, negative = cytotoxicity [6] 3.44% [at 19 µM] | activation [9] -0.999% [at 19 µM] | cAMP activity change [10] 0.366% [at 18.9 µM]

O=C(O)c1snc(Cl)c1Cl
inactive: Potency [1] | Potency [2] | Potency [3] | Potency [4] | Potency [5] | Potency [6] | Potency [8] | outcome [10]

CC(C)(C)CC(C)(C)c1ccc(OCCO)cc1
inactive: Potency [1] | Potency [3] | Potency [7] | Potency [9]
active: Potency [2] 15.3 µM | Potency [4] 43 µM | Potency [5] 30.5 µM
